Each structure is given as a SMILES string.

This assay relates to Fibrinogen (Alexa647-labelled). Briefly: Alexa647-fibrinogen binding to printed small molecules – biochemical, small-molecule microarray, 635/667 nm fluorescence, artefact control for SMM control-protein annotation, profiling panel (AID 1131).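 Also: z-score merges 667 nm fluorescence with per-spot signal-to-noise over triplicate slides.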 Conditions: fibrinogen-A647 binding fluorescence, higher = more signal.
For the molecule `CO[C@@H]1COC(=O)[C@@H]2CCCN2C(=O)[C@@H](C)COC(=O)[C@H](COCc2ccccc2)NC(=O)CC=C[C@H]1C`, the composite z-score was 0.385.

`C#CCCCON=C1C[C@@H](O)[C@@H](O)[C@@H]2[C@@H]3C(=O)N([C@@H](C)c4ccccc4)C(=O)[C@@H]3CC[C@H]12` showed a composite z-score of 0.778.

The molecule `COCCCNC(=O)[C@@]1(C)c2ccccc2C(=O)N(Cc2ccc(OC(F)(F)F)cc2)[C@H]1c1ccc(CO)cc1` showed a composite z-score of -1.75.

Molecule `C=COC[C@H]1CN2[C@@H](CC[C@@H](C)[C@@H]2c2ccc(Br)cc2)C(=O)O1` registered a composite z-score of 0.673.

In turn, `CC(CCN1CCCCc2nc(C)c(C)cc21)=NOC(C)CN1CCCc2nc(C)c(C)cc21` (stereo not given) yielded a composite z-score of 0.651.

On to `CC(C)=NOCc1ccc(-c2cc(-c3ccccc3)no2)cc1`, for which the composite z-score amounted to 0.108.

In turn, `CCc1cc2c(nc1CC)CCN(CCC(C)=NOC[C@@H](O)[C@H]1O[C@@H]3OC(C)(C)O[C@@H]3[C@H]1O)C2` came in with a composite z-score of 0.572.

Consider `COc1cccc([C@H]2Oc3ccc(OC)cc3C(=NO[C@H](C)c3cn([C@@H]4COC[C@H]4O)nn3)[C@@H]2O)c1`, for which the composite z-score is -0.0637.

On to `O=C(NN=C1C[C@@H](O)[C@@H](O)[C@@H]2[C@@H]3C(=O)N(c4ccc(F)cc4F)C(=O)[C@@H]3CC[C@@H]12)OCc1ccccc1`, for which the composite z-score is 0.723.

Take `CCOC(=O)[C@H](Cc1ccccc1)NC(=O)CCC1CC(OC(=O)NCc2ccc3c(c2)OCO3)CC2(CCCC(COC(=O)NCc3cccc(C(F)(F)F)c3)O2)O1` (stereo not given in full): the composite z-score is -0.416.

Molecule `C[C@@H](c1ccccc1)N1C(=O)[C@H]2[C@H]3[C@H](O)C=CC(=O)[C@@H]3CC[C@H]2C1=O` gave a composite z-score of 0.392.

`Cc1cc2c(c(=O)o1)[C@H](O)[C@H]1O[C@H]1C2=O` gave a composite z-score of -0.236.

With `COc1ccc(COC(=O)NN=C2C[C@@H](O)[C@@H](O)[C@@H]3[C@@H]4C(=O)N(c5ccc(F)cc5F)C(=O)[C@@H]4CC[C@@H]23)cc1`, the composite z-score stood at 0.794.

Turning to `CO[C@@H]1COC(=O)CCC[C@@H](C)[C@H](OC)COC(=O)CCC[C@H]1C`, the composite z-score is -0.0557.

In turn, `O=C1C[C@@H](O)[C@@H](O)[C@@H]2[C@@H]3C(=O)N(Cc4ccc5c(c4)OCO5)C(=O)[C@@H]3CC[C@@H]12` yielded a composite z-score of 0.197.

Take `CC=CC1=C(CO)[C@H](O)[C@H]2O[C@H]2[C@H]1O`: the composite z-score is -0.0409.

`CC(C)[C@H](NC(=O)OC(C)(C)C)[C@@H](O)CC(=O)OC(C)(C)C` showed a composite z-score of -0.808.

Regarding `CO[C@H]1COC(=O)[C@@H]2CCCN2C(=O)CC=C[C@@H](C)[C@H](OC)COC(=O)CC=C[C@@H]1C`, the composite z-score is -0.624.

Take `COC(=O)[C@H](C)NC(=O)CCC1CC(OC(=O)NCCc2ccc(F)cc2)CC2(CCCC(COC(=O)NCCc3ccc(Cl)cc3)O2)O1` (stereo not given in full): the composite z-score came to 0.873.

In turn, `CC(C)=CCCC(C)=CCON=C1[C@H]2CCn3c(=O)n(C)c(=O)n3[C@H]2[C@H](O)[C@@H]2O[C@H]12` yielded a composite z-score of 0.674.

The molecule `O=C(NN=C1C[C@@H](O)[C@@H](O)[C@@H]2[C@@H]3C(=O)N(c4cccc(Oc5ccccc5)c4)C(=O)[C@@H]3CC[C@@H]12)OCc1ccccc1` registered a composite z-score of 0.81.

`CC(=O)OC[C@H]1O[C@H](C#CCCCc2ccccc2)C=C[C@@H]1OC(C)=O` yielded a composite z-score of 0.735.

Consider `CC(CCN1CCc2nc(-c3ccccc3)c(-c3ccccc3)cc2C1)=NO[C@H](C)c1cn([C@@H]2COC[C@H]2O)nn1`, for which the composite z-score was found to be 0.717.

`O[C@@H](Cc1ccccc1)[C@H]1C2C=CCCC(c3ccccc3)=C2CN1Cc1cccc(Cl)c1` (stereo not given in full) yielded a composite z-score of 0.43.

In the case of `COc1ccc([Si](C)(C)[C@H]2[C@H](CCO)O[C@@]3(C(=O)N(Cc4cccc(NC(=O)[C@H](C)O)c4)c4ccccc43)[C@@H]2C)cc1`, the composite z-score came out at 0.83.

Turning to `O=C1NC(=O)C2C1C=CC(C(O)Cc1ccccc1)N2Nc1ccccn1` (stereo not given), the composite z-score stood at 0.353.

The molecule `CC(CCC(=O)OC[C@H]1O[C@H](C#Cc2ccccc2)C=C[C@@H]1Oc1ccc(C)cc1)=NOC[C@@H](O)COCc1ccco1` registered a composite z-score of -2.18.

Molecule `CC1CC/C=C\[C@H]2OC34C=CCN(Cn5nnc6ccccc65)C(=O)[C@H]3N(CCO)C(=O)[C@@H]4C2C(=O)O1` (stereo not given in full) came in with a composite z-score of -1.14.

`CCOC(=O)CCN1C(=O)[C@H]2[C@H]3[C@H](O)[C@H](O)CC(=NNC(=O)OCc4ccc(OC)cc4)[C@@H]3CC[C@H]2C1=O` yielded a composite z-score of 0.367.

`CCN1C(=O)[C@H]2[C@H]3[C@H](O)[C@H](O)CC(=NOC(C)CN4CCCCc5nc(C)c(C)cc54)[C@@H]3CC[C@H]2C1=O` (stereo not given in full) gave a composite z-score of -0.323.

The molecule `C#CCCCON=C1C[C@@H](O)[C@@H](O)[C@@H]2[C@@H]3C(=O)N(CCC(=O)OCC)C(=O)[C@@H]3CC[C@@H]12` came in with a composite z-score of 0.211.

Turning to `CCN1C(=O)[C@H]2[C@H]3[C@H](O)[C@H](O)CC(=NO[C@@H]4O[C@H](CO)[C@@H](O)[C@H](O)[C@H]4O)[C@@H]3CC[C@H]2C1=O`, the composite z-score is -2.56.

As for `COCC1=C2[C@@H](CCc3ccccc3)OB(O)C[C@@H]2n2c(=O)n(-c3ccccc3)c(=O)n2C1`, the composite z-score was -0.434.

Regarding `CN1C(=O)C2C=CC(C(O)c3ccc(Br)cc3)N(N(c3ccccc3)c3ccccc3)C2C1=O` (stereo not given), the composite z-score worked out at 0.312.

`CC(CCN1CCCCc2nc(C)c(C)cc21)=NOC(C)CN1CCCCc2nc(C)c(C)cc21` (stereo not given) displayed a composite z-score of 0.911.

The record behind these values is PubChem BioAssay.
